Pf apPOL inh – Pf-apPOL DNA polymerase inhibition; Recombinant Pf-apPOL, molecular beacon fluorescence, 1.5 h; inhibition, % at 10 µM; 210,000 tested, 0.25% active; AID 1794808
mHTT-CaM PPI inh – inhibitors of human mutant huntingtin-calmodulin interaction; P42858; AlphaScreen His-mHTT/GST-CaM binding, luminescence; inhibition, % at 15 µM; 190,000 tested, 3.6% active
Numbers stand for hits; i = inactive; nt = not tested or not shown. Only some compounds are listed: those with a hit (about 3.6% of all), similar ones and a draw of the others. Cut-off read from the data, not from the text of the source: active = inhibition above about 50%; inactive = the rest.

SMILES | Pf apPOL inh | mHTT-CaM PPI inh
COc1ccc(Nc2ccc(C(F)(F)F)cc2[N+](=O)[O-])cc1 | i | 53
Cc1ccc(F)c(N2CCN(S(=O)(=O)c3ccccc3)C(C)C2=O)c1 (centres undefined) | i | i
COc1ccccc1CN1[C@@H](CC(=O)O)c2cc(F)cc(F)c2S1(=O)=O | i | i
COc1cccc(C=Nc2cc(C)cc(C)c2O)c1O | i | 50
CCC(=O)N1CCc2cc(Br)cc(S(=O)(=O)CCC(=O)Nc3nccs3)c21 | i | i
COc1cc2c(cc1OC)C(COc1ccc3c(C)cc(=O)oc3c1)N(C(=O)c1ccc(Cl)cc1)CC2 (centres undefined) | i | i
CCC(Sc1nc2n[nH]c(C)c2c(=N)n1-c1ccc(C)cc1)C(=O)N1CCCC1 (centres undefined) | i | 54.0
CCCCC(=O)NC(c1ccc([N+](=O)[O-])cc1)c1ccc2cccnc2c1O (centres undefined) | i | 100.0
O=C(c1cccc(Br)c1)N1CCC(n2c(-c3ccco3)nc3cccnc32)C1 (centres undefined) | i | 87
O=C(c1ccsc1)N1CCN(c2nnc3c(Cl)cccn23)CC1 | i | i
O=C(c1ccccc1)N1CCC(CCOc2cccc(F)c2)CC1 | i | i
Cc1ccc(C)c(S(=O)(=O)N=C2C=CC(=O)c3ccccc32)c1 | i | 96
Cc1ccc(-n2ccnc(NC(=O)c3ccccn3)c2=O)cc1C | i | 89
COC(=O)c1ccc(NC(=O)Cc2csc(NC(=O)c3ncccn3)n2)cc1 | i | 98
CCc1cccc(C)c1-n1nnnc1C(C)(C)Nc1ccccc1 | i | i
Cc1ccn2c(NC(=O)C(C)C)c(-c3cccc(F)c3)nc2c1 | i | i
COc1ccccc1N1CCN(C(=O)c2cn(-c3ccc(F)cc3F)c(=O)c3ccccc23)CC1 | i | i
Cc1ccc2occ(C(=O)c3ccc(F)cc3)c(=O)c2c1 | i | i
COc1ccc(OC)c(C2C(N3C(=O)c4ccccc4C3=O)C(=O)N2c2ccc(C)cc2)c1 (centres undefined) | i | i
CC(C)c1ccc(-n2ccnc(NC(=O)Nc3ccccc3)c2=O)cc1 | i | i
Cn1cc(-c2nc(C(=O)NCc3ccc(F)c(Cl)c3)cs2)c2cccnc21 | i | 100
Cc1ccc(-n2nc3c(c2NC(=O)CCC2CCCCC2)CS(=O)(=O)C3)c(C)c1 | i | i
COc1cc([N+](=O)[O-])ccc1N=Cc1ccccc1O | i | i
CCn1ccc2oc(C)c(C(=O)N3CCN(c4ccccc4Cl)CC3)c2c1=O | i | 77.1
COc1ccc(N2CCN(C(=O)C3CCCC3)C(C)C2=O)c(OC)c1 (centres undefined) | i | i
SMILES | Pf apPOL inh | mHTT-CaM PPI inh
CCOc1ccc(NC(=O)Nc2nnc(COc3ccc(F)cc3)s2)cc1 | i | i
COc1cc(C2Oc3c(OC)cccc3C3CC(c4ccco4)=NN32)cc(OC)c1OC (centres undefined) | i | i
c1cncc(-c2noc(Cc3cccs3)n2)c1 | i | i
CCOC(=O)CC(=NNC(N)=O)C(F)(F)F | i | nt
CCCc1cc(C2CCCN2C(=O)Nc2ccc(Cl)cc2)no1 (centres undefined) | i | i
COc1ccc(N=C2SC(C(=O)O)CC(=O)N2Cc2ccc(F)cc2)cc1 (centres undefined) | i | i
CCc1[nH]nc(-c2ccccc2)c1NC(=O)Cc1ccccc1 | i | i
Cc1cccc(N2CCN(C(=O)c3cn4c(n3)CCCC4)CC2)c1C | i | 54
Cc1ccc(NS(=O)(=O)c2ccc3c(c2)CCN3C(=O)C2CC2)c(Cl)c1 | i | i
Cc1cc(C)c2c(N3CCCC3)nc(C(=O)NC3CC3)nc2n1 | i | i
O=C(Nc1ccccc1)OCCSCc1ccc2nc(C(F)(F)F)ccc2c1 | i | nt
COc1ccccc1C1C(C#N)=C(C(C#N)C#N)NC(O)(C2CC2)C1[n+]1ccc(C)cc1 (centres undefined) | i | i
CC(C)C(=O)N1CCN(c2ccc(Cl)cc2Cl)C(=O)C1C (centres undefined) | i | i
CCOc1cc(/C=C2\Sc3ccccc3C2=O)cc(I)c1O | i | 71
Cc1cc(C)cc(C(=O)Nc2ccc3c(c2)Sc2ncccc2C(=O)N3C)c1 | i | 73
COc1c(Cl)cc(/C=C2\C(=O)NN(c3ccccc3)C2=O)cc1Cl | i | 96.0
O=C1OCCN1C(=O)[C@H]1[C@H](c2ccc([N+](=O)[O-])cc2)C(c2ccccc2)=NN1c1ccc(Br)cc1 | i | i
COc1ccc(C(=O)CN2CCN(c3ccc(C(F)(F)F)cn3)CC2)cc1 | i | nt
O=C(Nc1nc(NC(=O)c2ccccc2)n(-c2ccccc2)n1)c1ccccc1 | i | 88.7
CC(C)c1cc(C(C)C)c(S(=O)(=O)NN)c(C(C)C)c1 | nt | i
CC(C)c1noc(C2CCCCN2Cc2ccc(N(C)C)cc2)n1 (centres undefined) | i | 54
Cc1cc(C2CCCN2Cc2cc(Br)ccc2O)no1 (centres undefined) | i | 62
COc1ccc(C(=O)NCCc2nc3ccccc3n2Cc2ccccc2F)cc1OC | i | i
CCC(=O)Nc1cccc(-c2noc(C3CCCN(C(=O)COc4cccc(C)c4)C3)n2)c1 (centres undefined) | i | 79
COc1ccc(OCC2c3cc(OC)c(OC)cc3CCN2C(=O)c2cccc(OC)c2)cc1 (centres undefined) | i | i
SMILES | Pf apPOL inh | mHTT-CaM PPI inh
O=C(CSc1ccccn1)Nc1ccc(F)cc1 | i | i
COc1cccc(OCc2nc(C(=O)N3CCC(C)CC3)cs2)c1 | i | i
CCOC(=O)c1c(-c2ccccc2)oc2c1cc(OC(=O)c1cc(OC)c(OC)c(OC)c1)c1ccccc12 | 58 | i
O=C(c1cc2ccccc2[nH]1)N1CCN(Cc2csc(-c3ccccc3)n2)CC1 | i | 66.5
CCCN(CCC)C(=O)CSc1nc2n[nH]c(C)c2c(=N)n1-c1ccc(OCC)cc1 | i | i
CC(C)c1nccn1CC1CCN(C(=O)CN2C(=O)c3ccccc3C2=O)CC1 | i | i
COc1cccc(/C=C2\C(=O)NN(c3ccc(C)c(C)c3)C2=O)c1 | i | i
Cc1ccc(N=C2NC(=O)/C(=C/c3ccco3)S2)cc1 | i | 69
CCCNC(=O)N1CCC2(C1)NCc1ccccc1NC2=NC(C)(C)C (centres undefined) | i | i
COc1ccc(OC)c(C=C2SC(=S)N(C(C(=O)O)C(C)C)C2=O)c1 (centres undefined) | i | 51
O=C(Cc1cccc(F)c1)N1CCc2[nH]cnc2C1c1ccccn1 (centres undefined) | i | 70.4
COc1cc(/C=C(\C#N)c2nc3ccc(C)cc3[nH]2)ccc1OCC(=O)O | i | i
COc1cccc(/C=C2\C(=O)NN(c3ccccc3)C2=O)c1 | i | i
O=C(Nc1ccc(Cl)cc1)C1CCN(c2ncc(-c3ccccc3)cn2)CC1 | i | i
Cc1nccn1-c1cc(NCCNS(=O)(=O)c2ccccc2Cl)ncn1 | i | i
COc1ccc(-c2ccc([C@H]3[C@@H]4C=CCC[C@@]4(C)C(=O)N3Cc3ccccc3)c(F)c2)cc1 | i | i
O=c1cc(CO)oc(C(Nc2ccccn2)c2ccc(F)cc2)c1O (centres undefined) | i | i
O=C(c1ccc2nc(N3C(=O)c4ccccc4C3=O)sc2c1)N(CCO)c1ccccc1 | i | i
CCSc1nnc2c(n1)OC(c1ccccc1OC)N(C(C)=O)c1ccccc1-2 (centres undefined) | i | i
Cc1cc([N+](=O)[O-])nn1CC(=O)N1CCCCC1C (centres undefined) | i | i
CC(NC(=O)c1ccccc1NC(=O)c1ccccc1)C(=O)NCc1ccco1 (centres undefined) | i | i
O=C1Nc2ccccc2C12CCN(S(=O)(=O)c1cccc(Cl)c1)C2 (centres undefined) | i | 77

Compound activity: PubChem BioAssay, University of Kansas High Throughput Screening Laboratory
